Source: PubChem BioAssay AID1332 (Southern Research Institute, 2008)
≈ marks a conversion by molar mass, not a printed value. Among all 1,100 compounds or so, about 170 (15%) were called active. How the calls were made is not given here. These entries were drawn from the full list.

assay: Confirmatory growth inhibition assay, mycobacterium tuberculosis h37rv, with cytotoxicity (AID 1332);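 on CC50: Vero cells exposed to compounds for 72 hours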;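 on IC50: bacteria incubated 7 days before adding Alamar blue readout reagent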; conditions: M. tuberculosis H37Rv growth inhibition; CC50: measured here: Vero cell cytotoxicity; IC50: measured here: IC50 H37Rv replicates

SMILES	IC50	outcome	CC50
O[C@@H]1[C@@H](O)C=C2CCN3Cc4cc5c(cc4[C@H]1C23)OCO5 (stereo not given in full)	> 20 µg/mL	inactive	0.806 µg/mL (≈ 2.81 µM)
O=S(=O)(O)c1cc(O)ccc1O	> 20 µg/mL	inactive	
C=C1c2cccc(O)c2C(O)=C2C(=O)[C@]3(O)C(O)=C(C(N)=O)C(=O)[C@@H](N(C)C)[C@@H]3[C@@H](O)[C@H]12	> 17.9 µg/mL	active	
O=C(OCC(O)CO)c1ccccc1Nc1ccnc2cc(Cl)ccc12 (stereo not given)	> 20 µg/mL	inactive	
CC(C(=O)O)c1ccc(N2Cc3ccccc3C2=O)cc1 (stereo not given)	> 20 µg/mL	inactive	
CN(C)[C@@H]1C(=O)C(C(N)=O)=C(O)[C@@]2(O)C(=O)C3=C(O)c4c(O)ccc(Cl)c4[C@@](C)(O)C3C[C@@H]12 (stereo not given in full)	13.2 µg/mL (≈ 27.5 µM)	active	
Cc1onc(-c2c(F)cccc2Cl)c1C(=O)N[C@@H]1C(=O)N2C(C(=O)O)C(C)(C)S[C@H]12 (stereo not given in full)	> 20 µg/mL	inactive	
Cc1cc2cc3c(C)cc(=O)oc3c(C)c2o1	> 20 µg/mL	inactive	
C=C[C@]12CN(C)[C@@H]3[C@H]4COC(CC41)[C@]1(C(=O)Nc4ccccc41)[C@@H]32	> 20 µg/mL	inactive	
CC1CCc2cc(F)cc3c(=O)c(C(=O)O)cn1c23 (stereo not given)	9.83 µg/mL (≈ 37.6 µM)	active	
CCOC(=O)[C@H](CCc1ccccc1)N[C@@H](C)C(=O)N1C(C(=O)O)C[C@@H]2CCC[C@@H]21 (stereo not given in full)	> 20 µg/mL	inactive	
CN1CCC[C@@H]1CCO[C@](C)(c1ccccc1)c1ccc(Cl)cc1	10.9 µg/mL (≈ 31.7 µM)	active	> 6 µg/mL
COc1ccc(C(=O)c2ccccc2)c(O)c1	> 20 µg/mL	inactive	
CC(C(=O)O)c1ccc(C(=O)c2ccccc2)s1 (stereo not given)	> 20 µg/mL	inactive	
CN(C)[C@@H]1C(=O)C(C(=O)NCN2CCCC2)=C(O)[C@@]2(O)C(=O)C3=C(O)c4c(O)cccc4[C@@](C)(O)C3CC12 (stereo not given in full)	> 20 µg/mL	inactive	
COc1cc(-c2ccc(N=Nc3ccc4c(S(=O)(=O)O)cc(S(=O)(=O)O)c(N)c4c3O)c(OC)c2)ccc1N=Nc1ccc2c(S(=O)(=O)O)cc(S(=O)(=O)O)c(N)c2c1O	> 20 µg/mL	inactive	
CN(C)C/C=C(\c1ccc(Br)cc1)c1cccnc1	> 20 µg/mL	inactive	
CNCCc1ccccn1	> 20 µg/mL	inactive	
CCOC(=O)Nc1ccc2c(c1)N(C(=O)CCN1CCOCC1)c1ccccc1S2	> 20 µg/mL	inactive	
CCCCOc1ccc(OCCCN2CCOCC2)cc1	> 20 µg/mL	inactive	
CCC(=O)O[C@@H]1CC(=O)O[C@H](C)C/C=C/C=C/[C@@H](O)[C@H](C)C[C@H](CC=O)[C@H](O[C@@H]2O[C@H](C)[C@@H](O[C@H]3C[C@@](C)(O)[C@@H](OC(=O)CC)[C@H](C)O3)[C@H](N(C)C)[C@H]2O)[C@H]1OC	> 20 µg/mL	inactive	
C/C=C(\C)C(=O)O[C@H]1[C@H](OC(C)=O)[C@@]2(CO)C(CC1(C)C)C1=CC[C@@H]3[C@@]4(C)CC[C@H](O[C@@H]5O[C@H](C(=O)O)[C@@H](O[C@@H]6O[C@H](CO)[C@@H](O)[C@H](O)[C@H]6O)[C@H](O)[C@H]5O[C@@H]5O[C@H](CO)[C@@H](O)[C@H](O)[C@H]5O)[C@](C)(CO)C4CC[C@@]3(C)[C@]1(C)C[C@H]2O (stereo not given in full)	> 20 µg/mL	inactive	
C[C@H](O)C(=O)Nc1c(I)c(C(=O)NC(CO)CO)c(I)c(C(=O)NC(CO)CO)c1I	> 20 µg/mL	inactive	
NCc1ccc(S(N)(=O)=O)cc1	> 20 µg/mL	inactive	

SMILES	IC50	outcome	CC50
C[C@H]1c2cccc(O)c2C(O)=C2C(=O)C3(O)C(O)=C(C(N)=O)C(=O)[C@@H](N(C)C)[C@@H]3[C@@H](O)[C@@H]21 (stereo not given in full)	2.44 µg/mL (≈ 5.49 µM)	active	
CNCC(O)c1ccc(OC(=O)C(C)(C)C)c(OC(=O)C(C)(C)C)c1 (stereo not given)	> 20 µg/mL	inactive	
C[C@@H]1NC(=O)NC1=O	> 20 µg/mL	inactive	
CC1(C)S[C@@H]2[C@H](NC(=O)[C@H](N)c3ccccc3)C(=O)N2[C@H]1C(=O)OC1OC(=O)c2ccccc21 (stereo not given in full)	> 20 µg/mL	inactive	
CNCCC(Oc1ccccc1OC)c1ccccc1 (stereo not given)	> 20 µg/mL	inactive	
CN(C)[C@@H]1C(=O)C(C(N)=O)=C(O)[C@@]2(O)C(=O)C3=C(O)c4c(O)cccc4[C@@](C)(O)[C@H]3[C@H](O)[C@@H]12	> 20 µg/mL	inactive	
NC(N)=NS(=O)(=O)c1ccc(N)cc1	> 20 µg/mL	inactive	
CC1(C)OC(=O)NC1=O	> 20 µg/mL	inactive	
C=C(C)[C@@H]1CC[C@]2(CO)CC[C@]3(C)[C@H](CC[C@@H]4[C@@]5(C)CC[C@H](O)C(C)(C)[C@@H]5CC[C@]43C)[C@@H]12	> 20 µg/mL	inactive	> 6 µg/mL
CCCOc1cc(N)ccc1C(=O)OCCN(CC)CC	> 20 µg/mL	inactive	
CN(C)CCCOc1nn(Cc2ccccc2)c2ccccc12	> 20 µg/mL	inactive	
CNCCC(Oc1ccc(C(F)(F)F)cc1)c1ccccc1 (stereo not given)	9.88 µg/mL (≈ 32 µM)	active	> 6 µg/mL
CC(C)(C)CC(C)(C)c1ccc(OCCOCC[N+](C)(C)Cc2ccccc2)cc1	8 µg/mL	active	
CCCCC1(COC(=O)CCC(=O)O)C(=O)N(c2ccccc2)N(c2ccccc2)C1=O	> 20 µg/mL	inactive	
CCN(CC)CCNC(=O)c1cc(Cl)c(N)cc1OC	> 20 µg/mL	inactive	
CCN(CC)CCOC(=O)C(c1ccccc1)c1ccccc1	> 20 µg/mL	inactive	
O=C1OC(CN2CCOCC2)CN1/N=C/c1ccc([N+](=O)[O-])o1 (stereo not given)	> 20 µg/mL	inactive	
CCn1cc(C(=O)O)c(=O)c2cnc(N3CCCC3)nc21	> 20 µg/mL	inactive	
O=c1[nH]c(=O)n([C@H]2CC(O)[C@@H](CO)O2)cc1I (stereo not given in full)	> 20 µg/mL	inactive	
C=C1c2c(Cl)ccc(O)c2C(O)=C2C(=O)[C@]3(O)C(O)=C(C(N)=O)C(=O)[C@@H](N(C)C)[C@@H]3[C@@H](O)C12 (stereo not given in full)	3.86 µg/mL (≈ 8.1 µM)	active	> 6 µg/mL
COC(=O)[C@H]1[C@H]2C[C@H]3c4[nH]c5ccccc5c4CCN3C[C@H]2CC[C@@H]1O	> 20 µg/mL	inactive	
C=C(C)[C@@H]1C2C(=O)O[C@H]1[C@H]1OC(=O)[C@@]34OC3C[C@]2(O)[C@@]14C (stereo not given in full)	> 20 µg/mL	inactive	
CN(Cc1cnc2nc(N)nc(N)c2n1)c1ccc(C(=O)NC(CCC(=O)O)C(=O)O)cc1 (stereo not given)	> 20 µg/mL	inactive	0.048 µg/mL (≈ 0.106 µM)
